# Laboratory results published in ChEMBL document CHEMBL2218924, “A broad activity screen in support of a chemogenomic map for kinase signalling research and drug discovery” (Biochem J, 2013).
# Legend:
# [1] = target: Mitogen-activated protein kinase 10 (Homo sapiens) (UniProt P53779); details: at 10 µM
# [2] = target: LIM domain kinase 1 (Homo sapiens) (UniProt P53667); details: at 1 µM
# [3] = target: LIM domain kinase 1 (Homo sapiens) (UniProt P53667); details: at 10 µM
# [4] = target: T1, Serine/threonine-protein kinase STK11 (Homo sapiens) (UniProt Q15831); details: at 1 µM
# T1 sequence (whole entry): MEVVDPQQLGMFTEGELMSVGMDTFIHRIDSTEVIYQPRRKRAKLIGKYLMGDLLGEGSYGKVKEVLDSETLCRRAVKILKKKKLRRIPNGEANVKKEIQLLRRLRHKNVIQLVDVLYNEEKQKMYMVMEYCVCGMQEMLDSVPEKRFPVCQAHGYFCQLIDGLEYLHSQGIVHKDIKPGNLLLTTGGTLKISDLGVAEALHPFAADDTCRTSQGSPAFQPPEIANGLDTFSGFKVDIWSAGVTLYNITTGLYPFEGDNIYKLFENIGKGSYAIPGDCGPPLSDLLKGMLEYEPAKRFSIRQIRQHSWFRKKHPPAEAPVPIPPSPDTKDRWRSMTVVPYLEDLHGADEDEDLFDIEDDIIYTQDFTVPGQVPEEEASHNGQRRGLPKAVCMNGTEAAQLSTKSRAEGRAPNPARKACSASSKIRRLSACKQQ
# [5] = target: T1, Serine/threonine-protein kinase STK11 (Homo sapiens); details: at 10 µM
# [6] = target: Serine/threonine-protein kinase 10 (Homo sapiens) (UniProt O94804); details: at 1 µM
# [7] = target: Serine/threonine-protein kinase 10 (Homo sapiens) (UniProt O94804); details: at 10 µM
# [8] = target: Vascular endothelial growth factor receptor 2 (Homo sapiens) (UniProt P35968); details: at 1 µM
# [9] = target: Vascular endothelial growth factor receptor 2 (Homo sapiens) (UniProt P35968); details: at 10 µM
# [10] = target: Tyrosine-protein kinase Lck (Homo sapiens) (UniProt P06239); details: at 1 µM
# Chain of Tyrosine-protein kinase Lck (Homo sapiens) (P06239 2-509 limits assumed): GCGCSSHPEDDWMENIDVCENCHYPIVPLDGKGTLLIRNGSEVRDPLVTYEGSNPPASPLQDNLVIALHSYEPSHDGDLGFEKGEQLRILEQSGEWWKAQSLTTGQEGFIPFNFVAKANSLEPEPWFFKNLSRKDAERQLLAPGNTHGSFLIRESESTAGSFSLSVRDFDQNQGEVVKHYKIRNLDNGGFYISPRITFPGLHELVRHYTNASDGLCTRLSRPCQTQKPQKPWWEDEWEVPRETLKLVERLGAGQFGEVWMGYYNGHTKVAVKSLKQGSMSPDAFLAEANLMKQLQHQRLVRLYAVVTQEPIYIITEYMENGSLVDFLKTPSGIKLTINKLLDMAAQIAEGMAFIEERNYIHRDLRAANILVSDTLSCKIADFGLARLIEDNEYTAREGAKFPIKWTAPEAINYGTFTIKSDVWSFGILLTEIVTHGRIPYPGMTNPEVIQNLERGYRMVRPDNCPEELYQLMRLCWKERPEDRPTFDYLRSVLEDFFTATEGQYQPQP
# Chain of Mitogen-activated protein kinase 10 (Homo sapiens) (P53779 whole entry, the tested form may be a part): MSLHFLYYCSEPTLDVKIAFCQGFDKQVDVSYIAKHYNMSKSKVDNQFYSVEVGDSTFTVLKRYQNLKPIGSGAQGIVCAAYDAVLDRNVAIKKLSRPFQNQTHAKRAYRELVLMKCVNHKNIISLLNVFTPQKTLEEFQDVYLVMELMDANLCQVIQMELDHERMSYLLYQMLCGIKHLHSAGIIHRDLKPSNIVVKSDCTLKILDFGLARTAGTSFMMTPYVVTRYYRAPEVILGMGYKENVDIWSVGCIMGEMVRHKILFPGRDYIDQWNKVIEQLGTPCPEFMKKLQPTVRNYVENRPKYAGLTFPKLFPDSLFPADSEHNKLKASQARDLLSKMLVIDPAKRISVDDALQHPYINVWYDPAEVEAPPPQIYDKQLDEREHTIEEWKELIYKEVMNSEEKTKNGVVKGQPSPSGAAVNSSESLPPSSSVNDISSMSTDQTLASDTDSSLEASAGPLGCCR
# Chain of LIM domain kinase 1 (Homo sapiens) (P53667 whole entry, looked up, the tested form may be a part): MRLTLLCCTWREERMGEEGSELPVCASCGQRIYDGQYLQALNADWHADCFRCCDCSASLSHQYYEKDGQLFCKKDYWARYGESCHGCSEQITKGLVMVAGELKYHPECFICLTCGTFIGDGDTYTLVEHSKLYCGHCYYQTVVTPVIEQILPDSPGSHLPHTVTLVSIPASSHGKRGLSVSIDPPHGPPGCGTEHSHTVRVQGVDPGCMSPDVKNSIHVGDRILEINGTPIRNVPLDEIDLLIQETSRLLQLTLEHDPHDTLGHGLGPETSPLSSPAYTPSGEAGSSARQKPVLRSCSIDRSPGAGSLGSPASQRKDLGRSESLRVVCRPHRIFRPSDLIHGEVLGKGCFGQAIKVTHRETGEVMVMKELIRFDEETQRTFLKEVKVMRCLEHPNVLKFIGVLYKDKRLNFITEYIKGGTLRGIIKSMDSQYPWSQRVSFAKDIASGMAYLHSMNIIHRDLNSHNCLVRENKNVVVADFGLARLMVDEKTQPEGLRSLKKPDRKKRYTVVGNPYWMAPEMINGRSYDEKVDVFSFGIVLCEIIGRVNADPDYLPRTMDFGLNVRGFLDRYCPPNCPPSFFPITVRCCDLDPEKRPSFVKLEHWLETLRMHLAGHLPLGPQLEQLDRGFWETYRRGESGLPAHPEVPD
# Chain of Vascular endothelial growth factor receptor 2 (Homo sapiens) (P35968 whole entry): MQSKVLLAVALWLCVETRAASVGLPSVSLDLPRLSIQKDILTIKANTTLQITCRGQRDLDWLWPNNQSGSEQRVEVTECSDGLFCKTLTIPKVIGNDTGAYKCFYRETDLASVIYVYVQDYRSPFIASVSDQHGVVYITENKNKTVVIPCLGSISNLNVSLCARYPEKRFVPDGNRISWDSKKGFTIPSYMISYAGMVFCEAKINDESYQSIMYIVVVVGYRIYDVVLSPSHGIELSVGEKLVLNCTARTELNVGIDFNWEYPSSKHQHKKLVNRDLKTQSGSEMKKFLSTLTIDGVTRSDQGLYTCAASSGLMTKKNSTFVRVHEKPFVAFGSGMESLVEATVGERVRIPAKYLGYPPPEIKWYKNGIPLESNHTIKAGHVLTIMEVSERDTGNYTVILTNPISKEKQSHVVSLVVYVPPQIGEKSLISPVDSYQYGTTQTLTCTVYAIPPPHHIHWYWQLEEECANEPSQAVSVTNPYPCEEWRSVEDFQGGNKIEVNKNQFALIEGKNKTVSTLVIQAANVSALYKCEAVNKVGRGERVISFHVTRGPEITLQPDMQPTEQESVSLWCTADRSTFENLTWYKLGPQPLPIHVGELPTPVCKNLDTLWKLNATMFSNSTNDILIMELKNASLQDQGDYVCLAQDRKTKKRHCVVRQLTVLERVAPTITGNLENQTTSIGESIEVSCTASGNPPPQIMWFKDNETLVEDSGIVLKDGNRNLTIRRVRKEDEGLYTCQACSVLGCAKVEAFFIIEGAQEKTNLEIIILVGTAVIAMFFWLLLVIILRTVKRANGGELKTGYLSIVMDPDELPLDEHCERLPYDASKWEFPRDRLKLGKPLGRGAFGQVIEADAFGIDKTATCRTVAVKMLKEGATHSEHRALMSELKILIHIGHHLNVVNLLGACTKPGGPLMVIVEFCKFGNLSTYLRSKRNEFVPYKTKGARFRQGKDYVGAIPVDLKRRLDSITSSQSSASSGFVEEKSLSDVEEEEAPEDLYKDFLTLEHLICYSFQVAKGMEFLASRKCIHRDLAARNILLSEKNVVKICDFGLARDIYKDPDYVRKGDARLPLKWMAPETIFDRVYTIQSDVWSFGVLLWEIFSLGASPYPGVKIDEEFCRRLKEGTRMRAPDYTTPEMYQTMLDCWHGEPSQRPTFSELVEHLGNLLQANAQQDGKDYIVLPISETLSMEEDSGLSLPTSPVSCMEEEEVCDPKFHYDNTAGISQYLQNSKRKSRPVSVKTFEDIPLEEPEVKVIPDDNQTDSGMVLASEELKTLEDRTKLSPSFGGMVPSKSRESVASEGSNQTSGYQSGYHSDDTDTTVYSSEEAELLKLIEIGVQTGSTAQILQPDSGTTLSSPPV
# Chain of Serine/threonine-protein kinase 10 (Homo sapiens) (O94804 whole entry, looked up): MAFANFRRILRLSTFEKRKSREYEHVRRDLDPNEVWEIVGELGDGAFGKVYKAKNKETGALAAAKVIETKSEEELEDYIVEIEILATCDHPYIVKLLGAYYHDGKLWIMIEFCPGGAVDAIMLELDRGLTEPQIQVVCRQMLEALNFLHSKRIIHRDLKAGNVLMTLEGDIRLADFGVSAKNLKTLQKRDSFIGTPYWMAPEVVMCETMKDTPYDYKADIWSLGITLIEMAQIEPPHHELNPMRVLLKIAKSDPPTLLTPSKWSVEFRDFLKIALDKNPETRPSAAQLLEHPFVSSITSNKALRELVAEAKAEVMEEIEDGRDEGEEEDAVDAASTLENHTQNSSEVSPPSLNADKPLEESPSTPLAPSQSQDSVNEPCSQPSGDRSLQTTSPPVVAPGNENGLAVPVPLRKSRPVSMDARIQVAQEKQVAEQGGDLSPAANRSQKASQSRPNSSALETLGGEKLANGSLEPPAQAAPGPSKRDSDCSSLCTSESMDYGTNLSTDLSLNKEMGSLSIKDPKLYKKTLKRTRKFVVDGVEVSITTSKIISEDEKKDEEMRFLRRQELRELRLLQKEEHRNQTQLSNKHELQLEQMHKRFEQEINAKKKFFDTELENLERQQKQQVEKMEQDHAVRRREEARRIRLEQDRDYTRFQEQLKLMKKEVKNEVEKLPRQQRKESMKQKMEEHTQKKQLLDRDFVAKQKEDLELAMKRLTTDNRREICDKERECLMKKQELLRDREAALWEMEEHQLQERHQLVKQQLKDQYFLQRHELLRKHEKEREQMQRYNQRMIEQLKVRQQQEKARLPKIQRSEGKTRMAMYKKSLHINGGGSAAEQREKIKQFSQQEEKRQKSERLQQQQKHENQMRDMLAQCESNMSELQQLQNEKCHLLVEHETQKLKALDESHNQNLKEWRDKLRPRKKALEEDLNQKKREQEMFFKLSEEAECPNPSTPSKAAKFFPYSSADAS
smiles,measurement,setting,value
Nc1n[nH]c2nc3ccccc3nc12,residual activity,[1],66%
same,residual activity,[2],89%
same,residual activity,[3],67%
same,residual activity,[4],126%
same,residual activity,[5],88%
same,residual activity,[6],88%
same,residual activity,[7],78%
Oc1cccc(-c2nc(N3CCOCC3)c3oc4ncccc4c3n2)c1,residual activity,[6],96%
same,residual activity,[7],87%
O=C1Cc2c([nH]c3ccc([N+](=O)[O-])cc23)-c2ccccc2N1,residual activity,[1],66%
same,residual activity,[8],52%
same,residual activity,[9],42%
same,residual activity,[6],102%
same,residual activity,[7],110%
same,residual activity,[10],22%
COc1ccc(-c2cnc3c(-c4ccsc4)cnn3c2)cc1,residual activity,[8],88%
same,residual activity,[9],68%
same,residual activity,[10],139%
O=C1NC(=O)C(c2cn(CCCn3ccnc3)c3ccccc23)=C1Nc1ccccc1,residual activity,[1],68%
same,residual activity,[8],73%
same,residual activity,[9],22%
same,residual activity,[3],41%
same,residual activity,[4],100%
same,residual activity,[5],103%
same,residual activity,[6],21%
same,residual activity,[7],6%
same,residual activity,[10],130%
Nc1nccc(-c2c(-c3ccc(F)cc3)ncn2C2CCNCC2)n1,residual activity,[1],22%
same,residual activity,[2],64%
same,residual activity,[3],25%
COc1ccc(Cl)cc1NC(=O)Nc1cc(C)nc2ccccc12,residual activity,[1],78%
same,residual activity,[5],95%
same,residual activity,[6],96%
same,residual activity,[7],96%
COc1ccc(COc2ccc(Cc3cnc(N)nc3N)cc2OC)cc1,residual activity,[10],110%
O=c1cc(N2CCOCC2)oc2c(-c3ccccc3)cccc12,residual activity,[2],101%
same,residual activity,[3],80%
Fc1ccc(-c2nc3n(c2-c2ccncc2)CCS3)cc1,residual activity,[1],7%
same,residual activity,[7],99%
N#C/C(=C\c1ccc(O)c(O)c1)C(=O)NCc1ccccc1,residual activity,[1],72%
same,residual activity,[9],87%
same,residual activity,[4],102%
same,residual activity,[5],100%
NC(=O)c1cccc(-c2cc(Nc3ccc(OC(F)(F)F)cc3)ncn2)c1,residual activity,[8],100%
same,residual activity,[9],89%
same,residual activity,[3],94%
same,residual activity,[4],95%
same,residual activity,[5],98%
same,residual activity,[10],139%
CSc1nc(-c2ccc(F)cc2)c(-c2ccnc(NC(C)c3ccccc3)c2)[nH]1 (stereo not given),residual activity,[1],-3%
same,residual activity,[9],87%
same,residual activity,[3],71%
same,residual activity,[5],98%
same,residual activity,[7],96%
same,residual activity,[10],85%
CC(C)N(CCC(=O)c1ccc2ccccc2c1)Cc1ccccc1,residual activity,[1],84%
same,residual activity,[9],85%
same,residual activity,[3],85%
O=C(c1ccccc1)c1ccc(N2CCOCC2)cc1O,residual activity,[1],53%
same,residual activity,[8],99%
same,residual activity,[9],96%
same,residual activity,[3],80%
same,residual activity,[6],91%
same,residual activity,[7],91%
same,residual activity,[10],137%
